Compound activity: PubChem, several laboratories
HIF-2a inh: blocks HIF-2a reporter activity; 360,000 tested, 0.72% active; 786-0 RCC cells HIF-2a reporter, luciferase luminescence, overnight; inhibition, % at 18.8 µM; AID 624352;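 active = inhibition of the luminescence signal of 40% or more relative to plate controls, in a single-dose primary screen at 18.75 µM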
CF NFkB block: inhibitors of cystic fibrosis induced NF-kB; KKLEB NF-kB-GFP reporter, PAF-induced, GFP fluorescence overnight; inhibition, % at 5 µM; 360,000 tested, 0.86% active; AID 588850;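 active = at least 50% inhibition at 5 µM, scaled per plate between neutral and stimulator controls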;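 note: PAF is a Pseudomonas aeruginosa culture filtrate used as stimulus; plate controls were PAF-stimulated DMSO wells for no effect and unstimulated DMSO wells for full effect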
ABHD5 PLIN5 PPI: inhibitors of human ABHD5-perilipin-5 interaction; inhibition, % at 4 µM; Split G. princeps luciferase complementation, luminescence, 4 h; 360,000 tested, 0.78% active; Q00G26+Q8WTS1;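 active = inhibition above the mean inhibition across every tested compound plus 3 SD, cut at about 22% in these data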;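 note: 0% = DMSO only wells and the 100% control is not disclosed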
Target sequence (Q00G26 whole entry, looked up): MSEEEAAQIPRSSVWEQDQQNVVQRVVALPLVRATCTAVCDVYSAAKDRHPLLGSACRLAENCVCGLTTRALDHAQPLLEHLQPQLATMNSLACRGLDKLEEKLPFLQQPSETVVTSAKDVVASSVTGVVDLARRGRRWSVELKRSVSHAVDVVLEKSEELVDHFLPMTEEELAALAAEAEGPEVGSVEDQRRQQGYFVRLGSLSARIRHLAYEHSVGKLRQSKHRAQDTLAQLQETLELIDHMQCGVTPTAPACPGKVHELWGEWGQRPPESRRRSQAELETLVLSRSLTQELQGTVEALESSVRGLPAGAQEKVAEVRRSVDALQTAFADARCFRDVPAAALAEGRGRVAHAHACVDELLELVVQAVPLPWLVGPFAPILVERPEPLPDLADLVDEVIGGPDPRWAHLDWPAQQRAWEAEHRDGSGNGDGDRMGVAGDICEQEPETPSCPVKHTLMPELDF
Target sequence (Q8WTS1 whole entry, looked up): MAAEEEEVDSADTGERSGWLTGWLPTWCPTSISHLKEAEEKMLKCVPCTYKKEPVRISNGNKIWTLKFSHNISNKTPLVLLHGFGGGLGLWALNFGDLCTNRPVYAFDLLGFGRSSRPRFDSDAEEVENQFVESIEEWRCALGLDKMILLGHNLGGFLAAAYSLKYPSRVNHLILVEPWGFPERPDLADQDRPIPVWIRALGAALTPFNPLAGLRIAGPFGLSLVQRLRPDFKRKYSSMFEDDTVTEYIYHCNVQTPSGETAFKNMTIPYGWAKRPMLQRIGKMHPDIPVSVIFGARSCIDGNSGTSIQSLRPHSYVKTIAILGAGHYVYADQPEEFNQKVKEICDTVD
MITF TRPM1 inh: MITF TRPM1 promoter inhibition in SK-MEL-5 cells; inhibition, % at 12.5 µM; SK-MEL-5 TRPM1 promoter luciferase, 24 h; 330,000 tested, 0.83% active; AID 488899;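 active = mean inhibition across replicates of 60% or more, whatever share of single replicates reaches that level; inconclusive = some that reach 60%, reason not given; inactive = mean inhibition across replicates below 60%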
KKLEB tox: CF airway cell cytotoxicity counter-screen; KKLEB CF airway cells viability, ATPlite luminescence, overnight; stronger effect = lower value; cells stimulated with P. aeruginosa culture filtrate; activity change (cytotoxicity), % at 5 µM; 360,000 tested, 0.36% active; AID 602141;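 active = corrected activity change at or below -50% at 5 µM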
Peg3 promoter: Peg3 promoter activity inhibition; inhibition, % at 20 µM; AID 588405; HeLa PEG-Prom luciferase reporter, luminescence, overnight; 360,000 tested, 1.7% active;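 active = inhibition of at least 50% at 20 µM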
* = called active by the depositor. Hits are enriched below; roughly 3% of the tested compounds scored in any of these assays.

Screening c1ccc(-c2cc3ccccc3[nH]2)cc1 returned HIF-2a inh -268.9, CF NFkB block 12.5, ABHD5 PLIN5 PPI -19.9, MITF TRPM1 inh -91.8, KKLEB tox -93.7* and Peg3 promoter -250.7.
For Cc1cc(C)c2oc(C(=O)NC3CCS(=O)(=O)C3)cc(=O)c2c1 (stereo unspecified) the results were HIF-2a inh 11.4, CF NFkB block -35.8, ABHD5 PLIN5 PPI -1.8, MITF TRPM1 inh -9.0, KKLEB tox 16.3 and Peg3 promoter 2.5.
`CCCCNc1c(-c2cccc(-c3cc(C(C)=O)cs3)c2)nc2cc(C)ccn12` gave HIF-2a inh -101.2, CF NFkB block 10.4, ABHD5 PLIN5 PPI 18.9, MITF TRPM1 inh -5.2, KKLEB tox -10.2 and Peg3 promoter 60.4*.
For Cc1cccc(C)c1NC(=O)C1C2C=CC(C2)C1C(=O)O (stereo unspecified) the results were HIF-2a inh 17.6, CF NFkB block 17.4, ABHD5 PLIN5 PPI -1.0, MITF TRPM1 inh 9.2, KKLEB tox 2.3 and Peg3 promoter 11.2.
Screening Nc1nc(NCCc2ccccc2)nc(NCCO)c1[N+](=O)[O-] returned HIF-2a inh -34.2, CF NFkB block -12.3, ABHD5 PLIN5 PPI 2.1, MITF TRPM1 inh -3.4, KKLEB tox -5.7 and Peg3 promoter 44.0.
`Cc1ccc(OCc2cccc(S(=O)(=O)N(C)C)c2)c([N+](=O)[O-])n1` gave HIF-2a inh 0.6, CF NFkB block 15.4, ABHD5 PLIN5 PPI 0.5, MITF TRPM1 inh -6.0, KKLEB tox -14.2 and Peg3 promoter 8.7.
For Cn1cnc([N+](=O)[O-])c1NC(C)(C)C the results were HIF-2a inh 17.8, CF NFkB block 0.0, ABHD5 PLIN5 PPI -7.7, MITF TRPM1 inh -8.1, KKLEB tox -1.6 and Peg3 promoter 20.1.
For CCOc1cccc2sc(N(CCN(C)C)C(=O)c3cc4ccccc4cc3OC)nc12 the results were HIF-2a inh -6.0, CF NFkB block 24.6, ABHD5 PLIN5 PPI 23.0*, MITF TRPM1 inh 6.6, KKLEB tox -31.9 and Peg3 promoter 31.5.
COc1cccc(OC)c1NC(=O)CN1CCN(C)CC1 was read as HIF-2a inh 7.9, CF NFkB block -11.7, ABHD5 PLIN5 PPI 10.9, MITF TRPM1 inh -7.9, KKLEB tox 8.5 and Peg3 promoter 14.3.
`CCOC(=O)C1=CCC(c2ccccc2)N(S(=O)(=O)c2ccc(C)cc2)[C@H]1CC` (stereo partly specified) gave HIF-2a inh 9.7 and ABHD5 PLIN5 PPI -4.9.
Screening c1ccc(-c2noc(-c3ccc4ccccc4c3)n2)nc1 returned HIF-2a inh 88.0*, CF NFkB block -42.5, ABHD5 PLIN5 PPI -0.7, MITF TRPM1 inh 79.0*, KKLEB tox -90.7* and Peg3 promoter 86.8*.
`O=C(CCN1CCc2ccccc2CC1)c1ccc2c(c1)OCCO2` gave HIF-2a inh 16.5, CF NFkB block 9.6, ABHD5 PLIN5 PPI 20.4, MITF TRPM1 inh 3.2, KKLEB tox 3.9 and Peg3 promoter 105.8*.
For COc1cc(C(CCN2CCCCC2)c2c(OC)cc(OC)c3c(-c4ccccc4)cc(=O)oc23)cc(OC)c1OC (stereo unspecified) the results were HIF-2a inh 7.1, CF NFkB block 16.5, ABHD5 PLIN5 PPI 20.1, MITF TRPM1 inh 84.6*, KKLEB tox -2.9 and Peg3 promoter 78.3*.
Screening CC(NC(=O)COC(=O)C12CC3CC(CC(Br)(C3)C1)C2)c1ccccc1 (stereo unspecified) returned HIF-2a inh 16.3, CF NFkB block 21.0, ABHD5 PLIN5 PPI 1.2, MITF TRPM1 inh -2.1, KKLEB tox -7.1 and Peg3 promoter 2.0.
Screening Cn1c(NCCN2CCCC2)nc2cc(-c3cccc(C(F)(F)F)c3)sc2c1=O returned HIF-2a inh -75.6, CF NFkB block -0.5, ABHD5 PLIN5 PPI 3.0, KKLEB tox 2.3 and Peg3 promoter 58.1*.
Screening N#CCSc1nc2cc(C(=O)N3CCC(C(N)=O)CC3)ccc2c2nc3ccccc3n12 returned HIF-2a inh -6.2, CF NFkB block 67.5*, ABHD5 PLIN5 PPI 2.2, MITF TRPM1 inh 17.4, KKLEB tox -25.5 and Peg3 promoter 10.7.
COc1cc([C@@H]2c3cc4c(cc3[C@@H](O[C@@H]3O[C@@H]5CO[C@@H](C)O[C@H]5[C@H](O)[C@H]3O)[C@H]3COC(=O)[C@H]23)OCO4)cc(OC)c1O was read as HIF-2a inh 11.6, CF NFkB block 4.9, ABHD5 PLIN5 PPI 0.1, MITF TRPM1 inh 16.9, KKLEB tox -2.5 and Peg3 promoter 8.7.
CC(C)N(C(C)C)S(=O)(=O)c1ccc(NC(=O)c2cnccn2)cc1 was read as HIF-2a inh 17.1, CF NFkB block 7.2, ABHD5 PLIN5 PPI -1.7, MITF TRPM1 inh 3.5, KKLEB tox -14.7 and Peg3 promoter -4.4.
For CN(CCc1ccccc1)C(C(=O)c1ccc2c(c1)OCO2)c1nnnn1-c1ccccc1NC(=O)OC(C)(C)C (stereo unspecified) the results were HIF-2a inh -106.5 and ABHD5 PLIN5 PPI -6.4.
`CCCCCCc1cc2cc(C(=O)Nc3ccc(OC)cc3)c(=O)oc2cc1O` gave HIF-2a inh 15.6, CF NFkB block 51.6*, ABHD5 PLIN5 PPI -0.8, MITF TRPM1 inh 9.2, KKLEB tox -56.6* and Peg3 promoter 43.0.
`O=C1C=CC(=O)c2c(O)c(CO)c(CO)c(O)c21` gave HIF-2a inh -6.1, CF NFkB block 7.6, ABHD5 PLIN5 PPI -12.3, MITF TRPM1 inh 102.8*, KKLEB tox 19.7 and Peg3 promoter -8.3.
Screening O=c1[nH]c(=O)n(Cc2ccco2)c2c1C(C(F)(F)F)(C(F)(F)F)N=C(CCc1ccccc1)N2 returned HIF-2a inh 29.0, CF NFkB block 7.4, ABHD5 PLIN5 PPI -1.1, MITF TRPM1 inh 6.3, KKLEB tox -39.1 and Peg3 promoter 54.5*.
`COc1ccc(S(=O)(=O)NCC2CCCN(CC(C)(C)C)C2)cc1` (stereo unspecified) gave HIF-2a inh 6.9, CF NFkB block 4.6, ABHD5 PLIN5 PPI -1.5, MITF TRPM1 inh 2.9, KKLEB tox 4.8 and Peg3 promoter -8.3.
`CCCOc1ccc(/C=C/C(=O)Nc2ccc([N+](=O)[O-])cc2)cc1` gave HIF-2a inh -41.0, CF NFkB block -5.5, ABHD5 PLIN5 PPI -2.4, MITF TRPM1 inh 14.3, KKLEB tox 6.1 and Peg3 promoter -11.5.
CCNC1=C(Cl)C(=O)c2ccccc2C1=O was read as HIF-2a inh 67.3*, CF NFkB block 6.5, ABHD5 PLIN5 PPI -2.3, MITF TRPM1 inh 74.5*, KKLEB tox -10.6 and Peg3 promoter -1.0.
Screening O=c1c2ccccc2nc(/C=C/c2ccc([N+](=O)[O-])cc2)n1CCCO returned HIF-2a inh 11.4, CF NFkB block -5.0, ABHD5 PLIN5 PPI 2.0, MITF TRPM1 inh 6.4, KKLEB tox 5.7 and Peg3 promoter 11.6.
Screening NC(=O)c1cc2ccccc2oc1=NCc1ccccc1 returned HIF-2a inh -26.1, CF NFkB block 14.6, ABHD5 PLIN5 PPI 17.1, MITF TRPM1 inh -4.5, KKLEB tox 4.3 and Peg3 promoter -33.1.
O=C(Nc1ccc(F)c(Cl)c1)NC1CC1 was read as HIF-2a inh -1.8, CF NFkB block 2.5, ABHD5 PLIN5 PPI -2.1, MITF TRPM1 inh -12.7, KKLEB tox -9.3 and Peg3 promoter -10.6.
